Growth data for 26 molecules are collected here from PubChem BioAssay (NCI).

SMILES strings stand for the structures. About 83,000 compounds went through this panel and 20% of them were active in at least one assay; those are over-represented in the sample as a whole.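 How to read the values: 0–100, growth inhibition (40 = 60% inhibited); 0, no net growth; -100 to 0, cell death (-40 = 40% of starting cells died; -100 = all dead).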 Unmarked numbers belong to inactive results. Active and inactive are the calls of the source. Rule for the calls: active = growth percent below 10; inactive = the rest.

Assay in all cases: NCI-60 one-dose screen, 48 h (100 = growth as untreated, 0 = no growth, -100 = all killed)
Common to all, as to settings: 10 µM unless noted

Assay [1] concerns NCI-H23 lung.
The test system of assay [2] is NCI-H226 lung.
Assay [3] concerns NCI-H322M lung.
Assay [4] deals with HOP-62 NSCLC.
For assay [5], the system named is NCI-H460 lung.
In assay [6] the test system is HOP-92 NSCLC.
Assay [7] deals with NCI-H522 lung.
For assay [8], the system named is A549/ATCC NSCLC.
Assay [9] deals with 786-0 renal.
Assay [10] relates to COLO 205 colon.

With `CN(C)c1ccc(-c2nc(-c3ccccc3)c(-c3ccccc3)[nH]2)cc1`, the growth in assay [1] is 92.2%; in [2], 106%; in assay [3] it was 85.9%; in assay [4] it was 100%; in assay [5], 88.9%; in [6], 52.2%. For the same molecule, the growth in assay [7] is 77.4%; in assay [8] it was 99.5%; in assay [9], 94.6%; in assay [10] it was 129%.
As for `CCNC(=O)Oc1ccc(/C(=C(/CC)Cc2ccccc2)c2ccc(OCCN3CCCC3)cc2)cc1`, the growth in [1] was 101%; in assay [2] it was 99.4%; in assay [3], 91%; in assay [4] it was 83.2%; in [5] it was 94.1%; in [6] it was 62.1%. The growth in assay [7] is 100%; in assay [8] it was 98.4%; in assay [9], 91.2%; in assay [10] it was 102%.
Regarding `CC(=O)c1sc2sc(C(C)=O)c(C)c2c1C`, the growth was 101% in [1]; 42.5% in assay [2]; 99% in assay [3]; 80.3% in [4]; 97.9% in assay [5]; 91.1% in assay [6]. The growth is 76.6% in assay [7], 74.8% in assay [8], 89.2% in assay [9] and 114% in assay [10].
For the molecule `C/C(=N\O)c1ccc(NC(=O)CSc2nnc(-c3cc(-c4ccc(S(N)(=O)=O)cc4)nc4ccccc34)n2-c2ccccc2)cc1`, the growth in [1] was 89.6%; in assay [2], 80.4%; in [3], 86.5%; in assay [4], 95.5%; in assay [5], 67.2%; in assay [6] it was 66%. Moreover, the growth is 67.4% in [7], 79.5% in [8], 72.6% in assay [9] and 78.3% in assay [10].
Regarding `CCN(CC)CCCN1C(=O)c2c(c(C)c3c(oc4ccc(OC)cc43)c2C)C1=O`, the growth is 104% in assay [1]; 32.4% in [2]; 102% in assay [3]; 93.9% in [4]; 108% in assay [5]; 86.7% in [6]. The growth in [7] is 93.9%; in [8], 101%; in [9], 40.2%; in assay [10] it was 92.2%.
On to `COC(=O)/C=C1/SC(=Nc2ccc([N+](=O)[O-])cc2)N(CCc2c[nH]c3ccc(O)cc23)C1=O`, for which the growth in [1] is 64.9%; in assay [2] it was 86.1%; in assay [3], 87.5%; in assay [4], 27.5%; in assay [5], 17.4%; in [6], 27.3%. Besides, the growth in [7] was 57.4%; in [8], 69.3%; in assay [9], 44.2%; in assay [10], 78.1%.
In the case of `COc1ccc(/C=C(/c2ccccc2)[N+](=O)[O-])c(OC)c1`, the growth was 21.1% in assay [1]; 59.9% in assay [2]; 46.1% in assay [3]; 4.17% (active) in assay [4]; 2.72% (active) in [5]; -25.4% (active) in assay [6]. In addition, the growth in [7] is -13.2% (active); in assay [8], 7.88% (active); in [9], -66.1% (active); in [10], -26.9% (active).
With `N#Cc1cncc(-c2ccc3ncnc(Nc4cccc(Cl)c4)c3c2)c1`, the growth in assay [1] is 62.4%; in assay [2], 69.9%; in assay [3] it was 28.7%; in [4], 61.5%; in [5], 75.2%; in assay [6] it was 18.6%. For the same molecule, the growth in assay [7] was 65.2%; in [8], 62.3%; in assay [9] it was 61.6%; in assay [10] it was 96.6%.
On to `COc1cccc(C(=O)NNc2nc(Cl)nc(Cl)n2)c1`, for which the growth in [1] was 99.1%; in assay [2], 105%; in assay [3], 98.5%; in assay [4], 104%; in [5] it was 107%; in assay [6], 98.3%. The growth in assay [7] was 100%; in assay [8], 105%; in [9], 101%; in assay [10] it was 107%.
In the case of `O=[N+]([O-])c1cc(NS(=O)(=O)c2ccccc2)ccc1NS(=O)(=O)c1ccccc1`, the growth in assay [1] was 112%; in [2], 104%; in assay [3] it was 135%; in assay [4], 110%; in assay [5], 93.3%; in assay [6], 97.8%. The growth is 80.9% in assay [7], 97.9% in assay [8], 102% in assay [9] and 109% in [10].
For the molecule `CC1(C)OB(O)c2cc(-c3nc4ccc5[nH]ncc5c4c4c3CCCC4)ccc21`, the growth in [1] was 62.8%; in assay [2], 55%; in assay [3], 57%; in assay [4] it was 68.2%; in assay [5] it was 34.1%; in [6], 73.9%. Also, the growth in assay [7] was 77.9%; in [8] it was 56.4%; in assay [9], 66.1%; in assay [10], 80.9%.
For the molecule `Fc1ccc(Cn2cc(CSc3nc4ccccc4o3)nn2)cc1`, the growth is 106% in assay [1]; 92.8% in assay [2]; 91.9% in [3]; 87.5% in assay [4]; 110% in assay [5]; 113% in [6]. Also, the growth in assay [7] is 83.4%; in [8], 103%; in assay [9], 91.1%; in [10], 114%.
For `CC1(C)CC[C@]2(CO)CC[C@]3(C)[C@H](CC[C@@H]4[C@@]5(C)CCCNC(C)(C)[C@@H]5CC[C@]43C)[C@H]2[C@H]1O`, the growth in assay [1] is 88.1%; in [2] it was 103%; in [3] it was 93.8%; in assay [4] it was 98%; in assay [5], 11.7%; in [6] it was 83.8%. Further, the growth in assay [7] was 92.1%; in [8], 73%; in [9], 96.7%; in assay [10], 0.611% (active).
For `COc1cc2nc3sc(C(=O)Nc4ccc(C(=O)OC(C)C)cc4)c(C(=O)Nc4ccc(Cl)cc4C)n3c(=O)c2cc1OC`, the growth in [1] is 72.1%; in [2], 103%; in [3] it was 68.5%; in assay [4], 67.2%; in [5] it was 22.7%; in assay [6], 32.5%. Also, the growth was 98.7% in assay [7], 52% in assay [8], 53.6% in [9] and 45.8% in [10].
Regarding `Cc1ccc(CNc2c3ccccc3nc3ccccc23)cc1`, the growth is 29.3% in assay [1]; 41.5% in assay [2]; 39.7% in assay [3]; 43.7% in [4]; 8.75% (active) in assay [5]; 3.24% (active) in assay [6]. In addition, the growth was 49% in assay [7], 26.1% in assay [8], 25.4% in assay [9] and 0.281% (active) in assay [10].
Take `CCN1C(=O)N(CC)C2C1N=C(SCc1ccc(Cl)cc1)N2/N=C/C=C/c1ccccc1OC` (stereo not given): the growth is 78.2% in assay [1]; 75% in assay [2]; 97.1% in assay [3]; 70% in assay [4]; 85.6% in assay [5]; 50.6% in [6]. Moreover, the growth in assay [7] was 34.1%; in [8], 53.7%; in assay [9], 86.2%; in [10], 59.7%.
For the molecule `COc1ccc(C(=O)N2c3ccccc3Sc3ccccc32)c(C(F)(F)F)c1`, the growth is 24.4% in assay [1]; 13.1% in assay [2]; 53.4% in assay [3]; 42.8% in assay [4]; 9.51% (active) in assay [5]; 15% in [6]. For the same molecule, the growth in assay [7] is 2% (active); in assay [8], 25.3%; in assay [9], 38.8%; in assay [10], -13.9% (active).
On to `Cc1cccc(-c2nc(Nc3ccc4ncsc4c3)c3ccccc3n2)n1`, for which the growth was 57.8% in assay [1]; 84.9% in [2]; 93.5% in [3]; 80.2% in assay [4]; 36.1% in assay [5]; 110% in assay [6]. In addition, the growth in assay [7] is 56%; in assay [8], 34.5%; in [9], 87.7%; in [10], 12.8%.
On to `COc1ccc(/C=C/C(c2cc(OC)c(OC)c(OC)c2)n2ccnc2)cc1O` (stereo not given), for which the growth is 55.7% in [1]; 88.4% in assay [2]; 45.8% in assay [3]; 47.2% in assay [4]; 16.5% in [5]; 30.5% in [6]. Moreover, the growth in assay [7] was 24.6%; in [8], 29.1%; in assay [9], 34%; in assay [10], 89.8%.
With `Clc1ccc(-c2cc(-c3ccccc3)nc(NCCNc3ccnc4cc(Cl)ccc34)n2)cc1`, the growth in assay [1] was 74.3%; in assay [2], 78.5%; in assay [3], 44.6%; in [4] it was 81.2%; in assay [5], -51.6% (active); in assay [6] it was 31.8%. Further, the growth is -35.9% (active) in assay [7], 36.3% in assay [8], -90.9% (active) in assay [9] and -81.2% (active) in assay [10].
`Cc1ccc(C(=O)c2ccc(CC(=O)N=Nc3c(O)[nH]c4ccc(Br)cc34)n2C)cc1`: the growth is 76.1% in assay [1]; 77.9% in assay [2]; 92% in assay [3]; 89.6% in assay [4]; 104% in assay [5]; 106% in assay [6]. Besides, the growth in [7] is 84.1%; in assay [8] it was 87.2%; in [9], 97.6%; in [10], 106%.
For the molecule `COc1cc(-c2nc3cc(Cl)c(Cl)cc3[nH]2)ccc1OCC(=O)N=Nc1c(O)[nH]c2ccc(Cl)cc12`, the growth is -3.62% (active) in assay [1]; 30.4% in assay [2]; 35.2% in assay [3]; -36.7% (active) in [4]; 5.88% (active) in assay [5]; -19.7% (active) in [6]. In addition, the growth is 4.94% (active) in [7], 45.8% in assay [8], 2.74% (active) in [9] and -63.3% (active) in assay [10].
Regarding `NS(=O)(=O)c1ccc(C(=O)NN2C(=O)c3c(Br)c(Br)c(Br)c(Br)c3C2=O)cc1`, the growth in assay [1] is 104%; in assay [2], 102%; in assay [3], 111%; in assay [4], 105%; in assay [5] it was 110%; in [6], 99.4%. Further, the growth was 94.3% in assay [7], 102% in [8], 103% in assay [9] and 112% in assay [10].
As for `COc1cc(-c2nc3c(ncc4ccc(=O)n(-c5ccccc5)c43)s2)cc(OC)c1OC`, the growth in [1] is 80.5%; in [2], 63.3%; in [3] it was 73.6%; in assay [4], 88.6%; in assay [5], 84.3%; in assay [6], 19.1%. Also, the growth in assay [7] is 64.8%; in assay [8], 86.3%; in assay [9], 46.7%; in [10], 79.2%.
Take `COc1cccc(CNc2c3ccccc3nc3ccccc23)c1`: the growth in [1] is 37.3%; in [2], 48.1%; in assay [3], 44%; in assay [4] it was 46.5%; in assay [5], 10%; in assay [6], 25.5%. The growth in [7] is 61.7%; in assay [8] it was 30.2%; in assay [9], 37.3%; in assay [10] it was 9.63% (active).
Turning to `CCOC(=O)C1=C(C)/C(=C\c2[nH]c(C)c(C(=O)OCC)c2C)N=C1C`, the growth is 80.2% in assay [1]; 94.3% in assay [2]; 93.5% in assay [3]; 83.2% in assay [4]; 102% in assay [5]; 103% in [6]. In addition, the growth in [7] was 75.4%; in assay [8] it was 86.7%; in [9], 98.9%; in [10] it was 85.2%.
